Results taken from PubChem BioAssay AID878 (University of Pittsburgh Molecular Library Screening Center, 2007).
The campaign covered roughly 200,000 compounds. About 65 (0.03%) were called active. This is one part of a sample in which actives are shown more often than they occur.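 The calls were made as follows: active = activation of at least 50% relative to the plate's high and low controls in the primary single-dose screen; inactive = activation below 50%.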

assay: compounds producing H2O2 with reducing agent – biochemical, NIH compound library profiling, artefact control for MLSCN library redox annotation, primary screen (AID 878); settings: DTT-dependent redox cycling H2O2, phenol red/HRP absorbance; at 10 µM; active compounds read high; 100% = 100 µM peroxide control, 0% = buffer;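 also: compound incubated with DTT at 0.8 mM final as the reducing agent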

activation, inactive:
COc1ccc(OC)c(-c2csc(NC(=O)C3=NNC(=O)CC3)n2)c1 -1.87%
COc1ccc(OCC(=O)Nc2cc(C)c(Cl)cc2OC)c([N+](=O)[O-])c1 0.12%
CC1CCN(S(=O)(=O)c2ccc3ncn(CC(=O)N(C)C4CCCCC4)c(=O)c3c2)CC1 -2.09%
CCc1nc2ccccc2c(C(=O)OC2CCCCC2=O)c1C (stereo not given) 0.11%
CCOC(=O)C1(Cc2cccc(OC)c2)CCN(C(C)COC)CC1 (stereo not given) -0.66%
O=C(CSc1nnc(-c2ccncc2)o1)NCc1ccc(Cl)cc1 -0.01%
CC(C)(C)CN1CCNC(=O)C1CC(=O)NC1Cc2ccccc2C1 (stereo not given) -0.72%
Cc1cccc(NC(=S)N(CCN(C)C)C(C)c2ccco2)c1 (stereo not given) 0.05%
CC(C)(C)[C@H]1C=C(C(=O)NCc2ccccc2)O[C@@H](OCc2ccc(CO)cc2)C1 -1.79%
CCC(C)(C)NC(=O)c1cc([N+](=O)[O-])ccc1N1CCCCC1 -0.54%
CCCn1nc(Oc2nc(NC(C)C)nc(N(C)C)n2)ccc1=O 0.03%
Nc1c(-c2ccc(F)cc2)cnc2ncnn12 1.8%
O=C(CN1CCN(C/C=C/c2ccccc2)CC1)Nc1ccc(F)cc1F -0.37%
O=C(CP(=O)(c1ccccc1)c1ccccc1)N1CCOCC1 0.42%
CC(=O)C1=C(C)NC2=C(C(=O)CC(C)(C)C2)C1C (stereo not given) -0.01%
CN1C(=O)/C(=C/c2ccco2)SC1=Nc1cccc(C(=O)O)c1 -0.55%
Cc1cccc(-n2c(Cc3cc(=O)[nH]c(=O)[nH]3)nnc2SCC(=O)Nc2cccc(C(F)(F)F)c2)c1 0.37%
Cc1ccc(OCC(=O)NNC(=S)NCc2ccccc2)cc1 0.08%
CN(C)Cc1ccc(F)cc1Sc1cc(Cl)ccc1Cl -0.14%
CCOc1cc(CNn2c(C)nnc2SCC(=O)NC(C)(C)C)ccc1OCC(=O)NC(C)(C)C -0.27%
CC1=NNC(=O)C1CCC(=O)N/N=C\c1ccc(Cl)c(Cl)c1 (stereo not given) -0.00164%
Cc1ccc2nc(-c3ccccn3)cc(C(=O)Nc3ccc4c(c3)OCO4)c2c1 4.14%
Cc1ccccc1-n1nc(SCC(=O)O)sc1=S -0.13%
CC(=O)Nc1ccccc1C(=O)C(=O)Nc1ccc(F)cc1 -3.37%
CN(C)/C=C/C(=O)c1cnc2sccn2c1=O 0.12%
